The record followed here is PubChem BioAssay (EPA / NIEHS).

Assay [1] can be described thus: ATG_CRE_CIS: Attagene CIS-FACTORIAL HepG2 Assay for human cAMP Responsive Element (CRE) binding protein 3 (AID 2282926). Particulars: HepG2 CRE cis-reporter, Attagene multiplexed mRNA; actives raise or lower the signal. A digest of the protocol: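 Human liver HepG2, transient MRTU transfection, 24 h compound exposure. Total RNA → oligo(dT) RT → PCR → 6-FAM primer extension → HpaI cut → CE. Activity called both directions vs DMSO.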

The target in assay [2] is CCAAT/enhancer-binding protein beta (Homo sapiens) (UniProt P17676). The experiment in a line: ATG_C_EBP_CIS: Attagene CIS-FACTORIAL HepG2 Assay for human CCAAT/Enhancer Binding Protein (C/EBP) beta (AID 2282927). Conditions: HepG2 Attagene cis-factorial transcription factor reporter; actives raise or lower the signal. The essentials: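 Transiently transfected HepG2 (MRTU library, endogenous TF-driven promoters); 24 h dosing; total RNA → oligo(dT) RT → PCR → 6-FAM primer extension → HpaI digest → CE; fit bidirectionally vs DMSO.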

Assay [3] can be described thus: ATG_CMV_CIS: Attagene CIS-FACTORIAL HepG2 Assay for human CMV (Internal Marker) (AID 2282928).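 Also: endpoint acts as a background internal control marker rather than a target.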 Conditions: HepG2 CMV promoter reporter, transcription factor profiling; actives raise or lower the signal. The essentials: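 CMV internal-marker background readout in transiently transfected HepG2 cells bearing cis-regulated reporter units. Reporter mRNA is measured 24 h after dosing by RT-PCR and capillary electrophoresis, with bidirectional fitting against DMSO.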

Assay [4] is described as follows: ATG_DR4_LXR_CIS: Attagene CIS-FACTORIAL HepG2 Assay for human Liver X Receptor (LXR), DR4 submotif (AID 2282929). Particulars: HepG2 Attagene DR4 cis-reporter, mRNA transcription; actives raise or lower the signal. A digest of the protocol: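 HepG2 cells transiently transfected with cis-promoter-driven multiplexed reporter units (DR4 element) were dosed for 24 h. Reporter mRNA was quantified by RT-PCR, fluorescent primer extension, HpaI digestion and capillary electrophoresis; bidirectional fitting versus DMSO baseline.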

Assay [5] in a line: ATG_AP_1_CIS: Attagene CIS-FACTORIAL HepG2 Assay for human Activator Protein 1 (AP-1) (AID 2282931). Conditions: HepG2 Attagene cis-factorial AP-1 reporter mRNA; actives raise or lower the signal. The essentials: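 HepG2 cells transiently transfected with cis-element-driven multiplex reporter units; 24 h compound exposure. Reporter mRNA quantified by RT-PCR, FAM-labelled fragments resolved by capillary electrophoresis; bidirectional fit versus DMSO baseline.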

A short description of assay [6]: ATG_AP_2_CIS: Attagene CIS-FACTORIAL HepG2 Assay for human Activator Protein 2 (AP-2) (AID 2282932). Particulars: HepG2 AP-2 cis-reporter, Attagene transcription factor profiling; actives raise or lower the signal. A digest of the protocol:
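Multiplexed mRNA reporter assay in HepG2: cis-regulated units report endogenous factor activity after 24 h treatment. Fluorescence from capillary electrophoresis of RT-PCR products gives the signal, with DMSO as baseline.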

A short description of assay [7]: ATG_BRE_CIS: Attagene CIS-FACTORIAL HepG2 Assay for human Bone Morphogenetic Protein (BMP) Response Element (BRE) (AID 2282933). Particulars: HepG2 BMP response element reporter, Attagene transcription factor profiling; actives raise or lower the signal. A digest of the protocol:
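After a 24 h chemical treatment, transiently transfected HepG2 cells were lysed for RNA; reporter transcripts were quantified by fluorescent RT-PCR and capillary electrophoresis, normalised to DMSO.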

For assay [8], the target named is Transcription factor E2F1 (Homo sapiens) (UniProt Q01094). The experiment in a line: ATG_E2F_CIS: Attagene CIS-FACTORIAL HepG2 Assay for human E2F Transcription Factor 1 (AID 2282935). Conditions: HepG2 Attagene cis-reporter, E2F reporter RNA transcripts; actives raise or lower the signal. A digest of the protocol: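 Measures reporter transcript levels via RT-PCR with capillary electrophoresis detection in HepG2 cells harboring cis-regulated reporter units; 24 h post-dose; bidirectional curve fitting with DMSO as baseline.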

A short description of assay [9]: ATG_E_Box_CIS: Attagene CIS-FACTORIAL HepG2 Assay for human Enhancer Box (E-box) (AID 2282936). Particulars: HepG2 E-box cis-reporter transcription, actives raise or lower the signal. The essentials:
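First, HepG2 cells receive multiple cis-regulated reporter constructs by transient transfection. Next, chemicals are applied for 24 h. Finally, reporter mRNA is quantified via RT-PCR and capillary electrophoresis, with DMSO as baseline.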

The nature of assay [10]: ATG_M_61_CIS: Attagene CIS-FACTORIAL HepG2 Assay for M61 Transcription Factor (Internal Marker) (AID 2282937). Conditions: HepG2 Attagene CIS-FACTORIAL M61 internal marker reporter; actives raise or lower the signal. The essentials:
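HepG2 cells transiently transfected with cis-element-driven multiple reporter transcription units, dosed for 24 h. Reporter mRNA measured by RT-PCR, 6-FAM primer-extension labelling, HpaI digestion and capillary electrophoresis; bidirectional fit versus DMSO baseline.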

Assay [11] can be described thus: ATG_EGR_CIS: Attagene CIS-FACTORIAL HepG2 Assay for human Early Growth Response 1 (EGR1) (AID 2282938). Conditions: HepG2 Attagene CIS-FACTORIAL EGR reporter mRNA; actives raise or lower the signal. A digest of the protocol: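 HepG2 cells transiently transfected with cis-promoter-driven multiplexed reporter transcription units; reporter mRNA measured 24 h after compound dosing by RT-PCR, 6-FAM primer extension, HpaI digestion and capillary electrophoresis. Bidirectional fit versus DMSO baseline.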

Assay [12] can be described thus: ATG_Ets_CIS: Attagene CIS-FACTORIAL HepG2 Assay for human Erythroblast Transformation Specific (ETS) (AID 2282941). Conditions: HepG2 ETS cis-reporter transcription, actives raise or lower the signal. A digest of the protocol: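 HepG2 cells transfected with multiple cis-regulated reporter units measuring endogenous ETS-driven transcription, 24 h after dosing. Reporter mRNA quantified by RT-PCR with capillary electrophoresis; bidirectional fit relative to DMSO.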

The nature of assay [13]: ATG_FoxO_CIS: Attagene CIS-FACTORIAL HepG2 Assay for human Forkhead box O (FoxO) (AID 2282943). Particulars: HepG2 Attagene cis-reporter, FoxO element, mRNA; actives raise or lower the signal. A digest of the protocol:
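Read-out: fluorescence of 6-FAM-labelled reporter cDNA fragments resolved by capillary electrophoresis. Transiently transfected HepG2 cells were dosed for 24 h; activity fitted in both directions relative to DMSO controls.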

Assay [14] is described as follows: ATG_GATA_CIS: Attagene CIS-FACTORIAL HepG2 Assay for human GATA Binding Protein (AID 2282944). Particulars: HepG2 GATA cis-element reporter, Attagene multiplex mRNA; actives raise or lower the signal. The essentials:
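Measures endogenous transcription factor-driven reporter mRNA in HepG2 cells transiently carrying cis-regulated constructs. 24 h dosing; RNA via oligo(dT) reverse transcription, PCR, HpaI digestion, capillary electrophoresis; fitted relative to DMSO.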

The nature of assay [15]: ATG_GLI_CIS: Attagene CIS-FACTORIAL HepG2 Assay for human Zinc Finger Protein GLI1 (AID 2282945). Particulars: HepG2, Attagene cis-factorial reporter mRNA, GLI element; actives raise or lower the signal. The essentials: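 Transiently transfected HepG2 cells report endogenous transcription factor activity via cis-element-driven reporter units. After 24 h compound exposure, reporter mRNA was measured by RT-PCR with capillary electrophoresis; bidirectional fitting against DMSO baseline.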

The nature of assay [16]: ATG_ISRE_CIS: Attagene CIS-FACTORIAL HepG2 Assay for human Interferon Regulatory Factor 1 (IRF1) binding to an Interferon-Stimulated Response Element (ISRE) (AID 2282948). Particulars: HepG2 ISRE cis-reporter (Attagene), mRNA transcription readout; actives raise or lower the signal. The essentials: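 Transiently transfected HepG2 cells carrying cis-element reporter units, dosed 24 hours. Reporter mRNA quantified by RT-PCR, fluorescent primer extension, HpaI digestion and capillary electrophoresis. Bidirectional fitting relative to DMSO.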

The nature of assay [17]: ATG_M_32_CIS: Attagene CIS-FACTORIAL HepG2 Assay for M32 Transcription Factor (Internal Marker) (AID 2282949).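 Also: background control marker of the multiplexed CIS panel rather than a real target.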 Particulars: HepG2 Attagene cis-factorial M32 reporter, mRNA; actives raise or lower the signal. The essentials: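 Following 24 h chemical exposure of HepG2 cells transiently expressing cis-promoter reporter constructs, reporter transcript levels were determined by RT-PCR with fluorescent labelling and capillary electrophoresis, then fitted bidirectionally against DMSO.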

Assay [18] can be described thus: ATG_M_06_CIS: Attagene CIS-FACTORIAL HepG2 Assay for M06 Transcription Factor (Internal Marker) (AID 2282950). Conditions: HepG2 Attagene CIS-FACTORIAL M06 internal marker reporter; actives raise or lower the signal. A digest of the protocol:
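One of many multiplexed endpoints: HepG2 reporter mRNA after 24 h dosing, detected by RT-PCR and capillary electrophoresis fluorescence; gain or loss of signal analysed against DMSO.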

Assay [19] has as its target Paired box protein Pax-6 (Homo sapiens) (UniProt P26367). Briefly: ATG_Pax6_CIS: Attagene CIS-FACTORIAL HepG2 Assay for human Paired Box 6 (PAX6) (AID 2282956). Conditions: HepG2 CIS-FACTORIAL PAX6 reporter transcription, RNA readout; actives raise or lower the signal. A digest of the protocol:
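HepG2 cells transiently transfected with cis-promoter-driven multiplexed reporter units sensing endogenous transcription factor activity; 24 h chemical exposure. Reporter mRNA quantified by RT-PCR, 6-FAM labelling, HpaI digestion and capillary electrophoresis; bidirectional fit versus DMSO baseline.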

Assay [20] in a line: ATG_PXRE_CIS: Attagene CIS-FACTORIAL HepG2 Assay for human Pregnane X Receptor Element (PXRE) (AID 2282957). Conditions: HepG2 Attagene CIS-FACTORIAL PXRE reporter, mRNA; actives raise or lower the signal. The essentials:
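Transfect HepG2 with MRTUs (cis promoter elements); dose chemical, incubate 24 h; isolate RNA, RT with oligo(dT), PCR, 6-FAM label, HpaI cut, CE. Gain/loss fit vs DMSO.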

Calls of active or inactive are those of the source. The calls were made as follows: active = hit-call score of the fitted dose curve at least 0.9, where 1 is the maximum; inactive = score below 0.9.

Chain of Transcription factor E2F1 (Homo sapiens) (Q01094 whole entry, looked up): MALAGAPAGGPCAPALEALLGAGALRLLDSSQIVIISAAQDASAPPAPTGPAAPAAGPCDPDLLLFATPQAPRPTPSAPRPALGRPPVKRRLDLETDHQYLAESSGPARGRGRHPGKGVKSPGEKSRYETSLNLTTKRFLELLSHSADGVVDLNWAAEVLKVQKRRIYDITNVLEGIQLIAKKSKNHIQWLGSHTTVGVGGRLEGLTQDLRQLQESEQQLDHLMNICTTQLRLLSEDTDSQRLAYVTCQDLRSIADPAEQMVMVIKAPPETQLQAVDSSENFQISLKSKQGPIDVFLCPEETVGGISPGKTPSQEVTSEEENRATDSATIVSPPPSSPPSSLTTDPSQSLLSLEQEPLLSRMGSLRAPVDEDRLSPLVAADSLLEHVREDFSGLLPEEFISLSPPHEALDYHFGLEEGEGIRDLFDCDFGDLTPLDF
Chain of Paired box protein Pax-6 (Homo sapiens) (P26367 whole entry, looked up): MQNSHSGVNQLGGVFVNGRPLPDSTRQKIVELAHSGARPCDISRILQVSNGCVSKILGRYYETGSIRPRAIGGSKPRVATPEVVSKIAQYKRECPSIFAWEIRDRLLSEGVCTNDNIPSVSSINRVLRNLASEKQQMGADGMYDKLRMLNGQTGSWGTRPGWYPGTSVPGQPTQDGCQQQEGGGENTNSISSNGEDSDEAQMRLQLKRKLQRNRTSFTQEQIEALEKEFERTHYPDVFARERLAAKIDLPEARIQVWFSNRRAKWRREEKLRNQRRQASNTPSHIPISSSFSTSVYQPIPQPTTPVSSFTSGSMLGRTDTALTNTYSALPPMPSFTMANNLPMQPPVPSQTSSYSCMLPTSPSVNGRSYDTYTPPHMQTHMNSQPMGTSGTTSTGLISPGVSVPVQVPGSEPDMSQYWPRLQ
Chain of CCAAT/enhancer-binding protein beta (Homo sapiens) (P17676 whole entry, looked up): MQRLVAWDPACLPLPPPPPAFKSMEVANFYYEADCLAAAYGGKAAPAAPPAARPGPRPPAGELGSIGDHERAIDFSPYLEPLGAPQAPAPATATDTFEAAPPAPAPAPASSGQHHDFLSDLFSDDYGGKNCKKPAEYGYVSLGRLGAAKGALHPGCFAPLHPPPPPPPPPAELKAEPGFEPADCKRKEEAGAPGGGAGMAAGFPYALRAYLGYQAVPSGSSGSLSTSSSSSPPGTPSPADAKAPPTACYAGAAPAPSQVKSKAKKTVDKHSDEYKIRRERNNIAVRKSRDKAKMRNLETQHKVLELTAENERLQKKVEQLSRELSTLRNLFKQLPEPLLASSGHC

Turning to `CCC(C)C1N=C(C)C(C)S1` (stereo not given), the outcome in [1], in assay [2], in assay [3], in assay [4], in [5] and in [6] was inactive. Further, the outcome in assay [7], in assay [8], in assay [9], in assay [10], in assay [11] and in [12] was inactive. In addition, the result in assay [13], in [14], in assay [15], in assay [16], in [17] and in assay [18] was inactive. Besides, the result in assay [19] was inactive. Further, the AC50 (in general, the midpoint of the concentration-response curve, whichever way the signal moves) in assay [20] is 3.25 µM (active).
In the case of `Cc1ccnc(N)c1`, the result in assay [1], in assay [2], in assay [3], in assay [4], in assay [5] and in [6] was inactive. Moreover, the compound was called inactive in assay [7], in [8], in assay [9], in assay [10], in assay [11] and in assay [12]. The compound was called inactive in [13], in assay [14], in assay [15], in assay [16], in assay [17] and in assay [18]. Further, in assay [19], the result was inactive. The AC50 in assay [20] was 44.6 µM (active).
Consider `CCCCCCC1CCCC(=O)O1` (stereo not given), for which the result in assay [1], in assay [2], in [3], in assay [4], in [5] and in assay [6] was inactive. In addition, the call in assay [7], in assay [8], in [10], in assay [11], in assay [12] and in assay [13] was inactive. Further, the outcome in [14], in [15], in [16], in assay [17], in assay [18] and in [19] was inactive. The AC50 in assay [9] was 75.2 µM (active); in assay [20], 37.5 µM (active).
For the compound `Cc1cc(O)cc(C)c1Cl`, the figures for the AC50 in [1], in assay [3] and in assay [4] were 79 µM (active), 37.3 µM (active) and 65.4 µM (active), respectively. For the same compound, the result in [2], in assay [5], in assay [6], in assay [7], in [8] and in assay [9] was inactive. Besides, the call in assay [10], in assay [11], in assay [12], in assay [13], in assay [14] and in assay [15] was inactive. The call in assay [16], in [17], in [18], in [19] and in assay [20] was inactive.
With `COc1c2occc2cc2ccc(=O)oc12`, the compound was called inactive in assay [1], in assay [4], in assay [5], in [6], in assay [7] and in assay [8]. Also, the result in assay [9], in assay [10], in [11], in [12], in assay [13] and in assay [14] was inactive. The result in [15], in [16], in assay [17], in [18] and in [19] was inactive. In addition, the AC50 in [2] is 63.8 µM (active); in assay [3], 59.2 µM (active); in [20], 27.3 µM (active).
With `Cc1ccccc1S(N)(=O)=O`, the result in [1], in assay [2], in [3], in assay [4], in [5] and in [6] was inactive. Further, the compound was called inactive in assay [7], in assay [8], in assay [9], in assay [10], in assay [11] and in assay [12]. Moreover, the result in assay [13], in [14], in assay [15], in assay [16], in assay [17] and in assay [18] was inactive. Besides, the call in assay [19] and in assay [20] was inactive.
Take `O=C1NC(=O)[C@@H]2CC=CC[C@H]12`: the compound was called inactive in [1], in [2], in [3], in [4], in [5] and in [6]. Moreover, the result in assay [7], in assay [8], in assay [9], in assay [10], in assay [11] and in assay [12] was inactive. Further, the compound was called inactive in assay [13], in assay [14], in [15], in assay [16], in assay [17] and in assay [18]. For the same compound, the compound was called inactive in assay [19] and in assay [20].
